Source: PubChem (The Scripps Research Institute Molecular Screening Center)
SRC1 TRFRET art – flags TR-FRET format artefacts in PPARgamma SRC-1 recruitment agonist screen. TR-FRET detection artefact counter-screen, emission ratio; active compounds read high. TR-FRET ratio at 8 µM. 0.34% of 99,000 active. AID 1051; in the data active means TR-FRET ratio above about 2300
SRC2 TRFRET art – flags TR-FRET format artefacts in PPARgamma SRC-2 recruitment agonist screen; TR-FRET ratio at 8 µM; 0.4% of 200,000 active; TR-FRET artefact counter-screen; active compounds read high
PPARg SRC-3 ag – promotes SRC-3 coactivator recruitment by human PPARgamma. P37231. biochemical PPARgamma/SRC-3 coactivator recruitment assay. activation, % at 8 µM. 0.26% of 200,000 active. AID 731; in the data active means activation above about 23%;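 further: 0% = DMSO and 100% = reference agonist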
Target sequence (P37231 whole entry, looked up): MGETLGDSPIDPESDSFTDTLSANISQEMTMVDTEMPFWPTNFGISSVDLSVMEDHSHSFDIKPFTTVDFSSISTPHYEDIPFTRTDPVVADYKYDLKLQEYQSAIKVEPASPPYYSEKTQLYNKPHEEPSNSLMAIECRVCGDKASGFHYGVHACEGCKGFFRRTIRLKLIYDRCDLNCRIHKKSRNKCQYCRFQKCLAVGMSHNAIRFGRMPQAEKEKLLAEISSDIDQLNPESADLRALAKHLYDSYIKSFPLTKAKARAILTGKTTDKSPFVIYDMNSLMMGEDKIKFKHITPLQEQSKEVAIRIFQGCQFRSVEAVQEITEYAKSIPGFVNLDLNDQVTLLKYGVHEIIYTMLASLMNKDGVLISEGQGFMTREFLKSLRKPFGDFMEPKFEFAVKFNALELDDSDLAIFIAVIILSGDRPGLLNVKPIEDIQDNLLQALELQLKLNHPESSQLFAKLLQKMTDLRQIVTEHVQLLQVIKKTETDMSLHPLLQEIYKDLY
PPARg SRC2 recr – agonists of SRC-2 recruitment by human PPARgamma; 0.34% of 200,000 active; activation, % at 8 µM; P37231; PPARgamma LBD-SRC-2 recruitment, biochemical; AID 1032; in the data active means activation above about 22%;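 further: 0% = vehicle and 100% = reference agonist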
PPARg SRC1 recr – agonists of human PPARgamma SRC-1 coactivator recruitment. PPARgamma-SRC-1 coactivator recruitment biochemical assay. activation, % at 8 µM. 0.41% of 200,000 active; in the data active means activation above about 19%;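 further: 0% = DMSO and 100% = reference agonist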
SRC3 TRFRET art – TR-FRET artefact, counter-screen to PPARgamma/SRC-3 agonist assay; TR-FRET ratio at 8 µM; 0.39% of 99,000 active; PPARgamma/SRC-3 format; active compounds read high; AID 1048
Numbers without * were called inactive; . = not tested or not shown. Rows were chosen to be rich in hits. Some 0.9% of all compounds tested hit in one or more screens of this group. Unless noted, no stated cut-off is given here; in the data, active means TR-FRET ratio above about 2000; inactive means the rest.

SMILES	SRC1 TRFRET art	SRC2 TRFRET art	PPARg SRC-3 ag	PPARg SRC2 recr	PPARg SRC1 recr	SRC3 TRFRET art
Cc1nn(C(=O)CNS(=O)(=O)c2ccccc2)c(C)c1Sc1ccc(Cl)cc1	1946	1397	-2	-11	1	1417
CC(=O)Nc1ccc(C(=O)Nc2nc(-c3cccnc3)cs2)cc1	1713	1466	1	-5	11	1482
COc1cccc(/C=N/NC(=O)CN2CC(c3ccccc3)CC2=O)c1OC (stereo not given)	1887	1542	1	9	8	1408
Cc1nc2ccc(-c3nc4ccc(N)cc4[nH]3)cc2[nH]1	2025	1684	12	13	20	2163*
O=C(COC(=O)CNC(=O)c1ccc(Cl)cc1)Nc1ccc(Cl)cc1C(F)(F)F	1795	1697	7	-1	6	1651
CCOC(=O)c1c(-c2ccccc2)csc1NC(=O)c1cc(S(=O)(=O)N2CCOCC2)ccc1C	1833	1857	4	6	5	2203*
S=C(NC1CCCC1)N1CCN(c2ccc(Cl)cc2)CC1	1734	1530	4	3	0	1687
O=C(c1cnc(-c2ccc(Cl)cc2)s1)c1ccc(Cl)cc1Cl	.	1430	36*	3	12	.
O=C(CSc1nnc(-c2cccs2)n1-c1ccccc1)N1CCc2ccccc21	.	1416	-4	6	30*	.
CS(=O)(=O)c1ccc(C(=O)Nc2ccc(N3CCCCC3)cc2)c(Cl)c1	1810	1563	1	0	12	1280
Fc1ccc(CSc2ncnc3c2oc2ccccc23)cc1	2218	1720	10	10	15	1683
O=C(COc1ccc2ccccc2c1)NNC(=O)Cc1ccccc1	2551*	1727	15	20	65*	1802
Cc1ccc(-c2[nH]c3ccccc3c2SCCNC(=O)c2ccc(S(=O)(=O)N3CCOCC3)cc2)cc1	3343*	2560*	10	8	6	2709*
O=C(CSc1ncnc2ccccc12)Nc1cc(S(=O)(=O)N2CCCCC2)ccc1Cl	2201	2930*	3	-5	0	2968*
COC(=O)c1ccc(C(=O)OC)c(NC(=O)CCC(=O)O)c1	.	1558	-7	3	7	.
COc1cccc(-c2nc(-c3ccc(NC(=O)Cc4ccccc4OC)cc3)no2)c1	.	1985*	0	-5	-2	.
CNC(=S)N1N=C(c2ccccc2)CC1c1ccc(OC)c(OC)c1 (stereo not given)	2320*	1694	7	15	16	1736
Cc1ccccc1NC(=O)c1cc(C(=O)c2cc(Cl)ccc2O)cn(-c2ccccc2C)c1=O	2018	1737	-1	7	4	1787
COc1cc2[nH]c(=S)n(NC(=O)c3ccccc3)c(=O)c2cc1OC	.	2013*	20	20	16	.
CN1CCCCc2c1[nH]c1ccccc1c2=O	.	1528	-3	0	6	.
O=C(COC(=O)CCN1C(=O)c2cccc([N+](=O)[O-])c2C1=O)NCc1ccccc1	1745	1993*	1	4	4	1749
Cc1ncc(CN2CCC(CO)(Cc3ccccc3)CC2)s1	1634	1809	-2	-3	7	1591
COc1ccc(-c2cc(-c3cccs3)c(C#N)c(SCC(=O)NCc3ccccc3)n2)cc1	.	1693	5	6	39*	.
Cn1c(=O)c(Oc2cc(Cl)cc(Cl)c2)nc2ccccc21	.	1628	-4	4	29*	.
Cc1ccc(NC(=O)c2cc(=O)n(Cc3ccccc3)c(=O)[nH]2)cc1C	1944	1660	4	8	6	1673
SMILES	SRC1 TRFRET art	SRC2 TRFRET art	PPARg SRC-3 ag	PPARg SRC2 recr	PPARg SRC1 recr	SRC3 TRFRET art
O=C1CCc2ccc(NC(=O)C3CC3)cc2N1	1805	1430	1	2	-6	1436
COc1cc(OC)nc(NC(=O)COC(=O)c2cccc(Cl)c2)n1	1750	1509	1	9	-5	1700
COc1ccccc1-n1cc(CN2CCCC(CO)(Cc3cccc(Cl)c3)C2)cn1 (stereo not given)	1606	1785	3	-5	0	1562
CCn1c(=O)cc(OCC(=O)Nc2ccc(C)cn2)c2ccccc21	.	1467	-4	-1	-5	.
Cc1ccc(C)c(S(=O)(=O)N2CCN(CC(=O)Nc3sccc3C#N)CC2)c1	1942	1734	8	2	5	2054*
O=c1[nH]c2ccccc2c(O)c1-c1ccccc1[N+](=O)[O-]	1897	1695	0	2	4	1457
CCCCC(=O)Nc1sc2c(c1C(=O)OCC)CCC(C=O)=C2Cl	.	1453	-1	-1	-6	.
CCN(CC)C(=O)Cn1c(=O)n(-c2ccccc2)c(=O)c2c3c(sc21)CCC3	.	2144*	5	22*	-2	.
COc1ccc(/C=c2\s/c(=C(/C#N)C(=O)NCc3ccco3)n(-c3ccccc3)c2=O)cc1	1726	1506	-1	-5	-6	1411
CNC(=S)N1N=C(c2ccc(C)cc2)CC1c1ccc(OC)cc1 (stereo not given)	.	1903	11	11	11	.
O=C(Oc1ccc(Cl)c2cccnc12)N1CCCCC1	1483	1472	-3	3	2	1816
CCOc1ccc(CC(=O)N2N=C(C)CC2(O)C(F)(F)F)cc1 (stereo not given)	1649	1454	0	-2	6	1459
CCCCCn1c(CN2CCN(C(=O)OCC)CC2)nc2c1c(=O)n(C)c(=O)n2C	.	1465	8	5	-8	.
CCOc1ccc(S(=O)(=O)c2c(C(=O)c3ccc(C)cc3)cnc3cc4c(cc23)OCCO4)cc1	2755*	2406*	10	-3	8	2812*
O=C(CSc1nnc(-c2ccc(F)cc2)c2ccccc12)Nc1cccc(Cl)c1	2670*	2527*	5	4	4	3308*
COc1cc(C2C(C(C)=O)=C(O)C(=O)N2CCN(C)C)ccc1O (stereo not given)	.	1429	-1	2	6	.
CCN(CC)CCN(Cc1cc2cc3c(cc2[nH]c1=O)OCCO3)C(=O)NC1CCCCC1	.	1649	3	-2	19*	.
O=c1c2cc(N3CCOCC3)ccc2[nH]c(=S)n1Cc1ccc(Cl)cc1	.	1524	-6	0	-2	.
COc1cccc(NC(=O)CSc2nc3ccsc3c(=O)n2-c2ccc(C(=O)O)cc2)c1	2045	1748	7	5	11	1757
Cc1cc2ccccc2n1CCNC(=O)c1ccc(S(=O)(=O)N2CCOCC2)cc1	2656*	1798	3	3	0	2905*
O=C(CCC1CCCN(C(=O)C2=CCCCC2)C1)N1CCN(c2ccccn2)CC1 (stereo not given)	1823	1611	3	-3	25*	1738
COc1ccc(CCN(C)S(=O)(=O)c2ccc(Cl)nc2)cc1OC	1881	1975*	3	0	7	1616
O=C(Nc1nc(-c2cccs2)cs1)c1cccc(S(=O)(=O)N2CCCCCC2)c1	.	2098*	-1	2	3	.
